# Results reported in PubChem BioAssay.
# The source made the active and inactive calls. How the calls were made is not given here.
# Experiment: Brca1-Bard1 BiLC signal decrease – luminescence, single concentration, counter-screen for Mdm2/MdmX interaction inhibitor project, confirmation (AID 504668)
# Details: Brca1/Bard1 bimolecular luciferase complementation counterscreen, at 8 µM, active compounds read high
row,Structure (SMILES),inhibition
1,Cc1ccc2cc(CN(CC3CCCO3)C(=S)Nc3ccccc3)c(=O)[nH]c2c1C (stereo not given),35.3% (active)
2,COc1ccc2nc(N=Nc3ccc(O)c4ccccc34)sc2c1,35.3% (active)
3,CCOc1ccc2[nH]c3c(N4CCc5ccccc5C4)ncnc3c2c1,35.8% (active)
4,Oc1c(C(c2ccccc2Cl)N2CCCC2)ccc2cccnc12 (stereo not given),31.4% (active)
5,N/C(=N\NC(=O)c1sccc1OCc1ccc(Cl)cc1Cl)c1ccccn1,35.1% (active)
6,CCOc1ccc(N(C(=O)/C=C/C(=O)Nc2cc(C)on2)C(C(=O)NC2CCCC2)c2ccccc2C)cc1 (stereo not given),27.4% (active)
7,FC(F)(F)c1ccc(CN2C[C@@H]3C(c4ccccc4)C4(c5ccccc5)CC3(C4)[C@H]2c2ccccc2)cc1 (stereo not given in full),27.2% (active)
8,O=C(CN1CCCc2ccccc21)N/N=C/c1c(O)ccc2ccccc12,30.3% (active)
9,ClC(Cl)(Cl)c1nc2ccccc2n2nncc12,31.8% (active)
10,Cc1cc(SCC(=O)N/N=C/c2ccc(O)cc2O)nc2ccccc12,32.4% (active)
11,Cc1ccc(C(=O)N2C(CC(=O)Nc3ccc(Cl)cc3)C(=O)NC3CCCCC32)cc1 (stereo not given),24.8% (active)
12,N=c1n(CCO)c2ccccc2n1CCOc1ccc(Cl)cc1Cl,25.4% (active)
13,COc1ccc(N2C(=O)N3[C@H](c4cccc(C)c4)[C@@H]4C(=O)N(Cc5ccccc5)C(=O)[C@@H]4[C@]3(Cc3ccccc3)C2=O)cc1,35.6% (active)
14,CCS(=O)(=O)c1ccc(N=Nc2ccc(O)c3ncccc23)c(OC)c1,31.8% (active)
15,CCOc1ccccc1Nc1nnc(SC(C)C(=O)Nc2nc(-c3ccccc3)cs2)s1 (stereo not given),35.2% (active)
16,Cn1c(C(=O)NCc2ccccc2)cc2oc3ccccc3c21,32.1% (active)
17,Cc1ccc(Cc2c(C)c(C#N)c3[nH]c4ccccc4n3c2=O)cc1,35.8% (active)
18,CCOc1ccc(CNC(=O)c2cc3oc4ccccc4c3n2C)cc1,25.6% (active)
19,COc1ccccc1-c1cc(C(F)(F)F)nc(S(=O)(=O)CCCC(=O)NC(C)C)n1,31.4% (active)
20,COc1ccc(OC)c2sc(NC(=O)CCS(=O)(=O)c3ccccc3)nc12,23.8% (active)

row,Structure (SMILES),inhibition
1,O=C(Nc1ccccc1)C1=C[C@@H](C2CCCCC2)C[C@@H](OCc2ccc(CO)cc2)O1,24.1% (active)
2,Cc1cc([N+](=O)[O-])cc(/C=N\NC(=O)C2COc3ccccc3O2)c1O (stereo not given),27.6% (active)
3,CC(=O)Nc1nc(C)c(-c2csc(Nc3cccc([N+](=O)[O-])c3)n2)s1,35.6% (active)
4,C=C1CCC2[C@](C)(CO)[C@H](O)CC[C@@]2(C)[C@@H]1C/C=C1\C(=O)OC[C@H]1O (stereo not given in full),27.2% (active)
5,CCN(CC)C(=O)CN1C(=O)/C(=C/c2ccccc2)SC1=S,27.6% (active)
6,Cc1ccc(-n2nc(C)c(NC(=O)CCl)c2C)cc1C,34% (active)
7,CC(=O)c1sc(NC(=O)C2(F)C(F)(F)C(F)(F)C(F)(F)C(F)(F)C2(F)F)nc1C,28.7% (active)
8,COC(=O)c1cccc(C23CC4(C2)[C@H](CN(Cc2ccc(C(F)(F)F)cc2)[C@@H]4c2ccccc2)C3c2ccc(C(F)(F)F)cc2)c1 (stereo not given in full),23.6% (active)
9,COc1ccccc1-n1c(-c2ccccc2)c[n+]2c1CCc1ccccc1-2,29% (active)
10,Cc1ccc(S(=O)(=O)c2nc(S(=O)(=O)c3ccccc3)sc2N2CCN(C)CC2)cc1,23.7% (active)
11,Cc1ccc(O)c(/C=N/NC(=O)Cc2ccc(Cl)cc2)c1,33.6% (active)
12,COc1cc(Br)cc(/C=N/NC(=O)Cc2ccc(C(F)(F)F)cc2[N+](=O)[O-])c1O,32.8% (active)
13,CCC(=O)NC(c1ccc(OC)cc1)c1cc(Cl)c2cccnc2c1O (stereo not given),25.5% (active)
14,N#CC(c1ccc(Cl)cc1)c1ccc2c(C(F)(F)F)cc(C(F)(F)F)nc2n1 (stereo not given),24% (active)
15,CCOC(=O)/C=C/C(=O)Nc1ccc(Oc2ccccc2)cc1,24.1% (active)
16,COc1cc(/C=C/[N+](=O)[O-])ccc1OCc1cccc(C(=O)O)c1,35.1% (active)
17,Brc1cc(Br)c2ncnc(N3CCCCC3)c2c1,27.7% (active)
18,CN1CCN(C(c2ccc(C(F)(F)F)cc2)c2ccc3cccnc3c2O)CC1 (stereo not given),27.9% (active)
19,COc1ccc(NC(=O)Nc2cccc3c2O[C@H](CN(C)Cc2ccc(-c4ccccc4)cc2)[C@@H](C)CN([C@H](C)CO)C3=O)cc1,31% (active)
20,CCCCN1/C(=C/c2ccc3ccccc3[n+]2CC)Sc2ccccc21,32.5% (active)
